Results filed as inconclusive are left out. Unless noted, the call rests on the fitted dose curve; in most records, active means well fitted curve in either direction with a large enough effect (not every such curve was filed as active); inconclusive means small, poorly fitted or top-dose-only effect, or another doubt; inactive means flat fitted curve, though single readings scatter.
Legend:
[1] = AP1 Signaling Pathway (AID 357); conditions: ME-180 AP-1-bla reporter, EGF-induced, beta-lactamase ratio, 5 h; at 17.2 µM (top of the series) unless noted;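 further: ME-180 reporter cells stimulated with EGF at its EC50 level; on the % scale 0 is the no-effect control and ±100 the full control effect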
Procedure, shortened: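 Modulation of EGF-driven AP-1 transcription was assessed with a beta-lactamase reporter in ME-180 cells. Compound and EC50 EGF were co-incubated 5 hours at 37 °C before 2.5-hour CCF4 loading at room temperature and dual-emission reading.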

[2] = NFAT Signaling Pathway (AID 444); conditions: Jurkat NFAT-bla M1, carbachol, beta-lactamase ratio, 5 h; at 17.2 µM (top of the series) unless noted;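 further: carbachol stimulus at about its EC50 of 1 µM final; on the % scale 0 is the no-effect control and ±100 the full control effect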
Procedure, shortened: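 Jurkat cells carrying an NFAT-driven β-lactamase reporter and co-transfected muscarinic M1 receptor were treated with compound plus carbachol (1 uM final, an EC50 level) for 5 h at 37 °C. CCF4 loading followed for 1 h at RT; 460/530 nm ratio gave %activity.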

[3] = Stat Signaling Pathway (AID 446); conditions: ME-180 (cervical carcinoma) SIE beta-lactamase reporter, IL-6 stimulated, 5 h; at 17.2 µM (top of the series) unless noted;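 further: ME-180 cervical cancer cells given 40 pM IL-6 alongside compound; SIE-controlled beta-lactamase reporter measured as 460/530 nm FRET emission ratio; on the % scale 0 is the no-effect control and ±100 the full control effect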
Procedure, shortened: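 Emission at 460 and 530 nm (excitation 405 nm) reports SIE-controlled beta-lactamase in ME-180 cells. Cells received compound with 40 pM IL-6 for 5 hrs at 37 C; data scaled between 300 pM IL-6 and 125 nM JAK-inhibitor controls.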

[4] = target: Glucocorticoid receptor (Homo sapiens) (UniProt P04150); test: GR-GFP Redistribution (AID 450;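 active means compounds whose dose series gives a full or clear partial fitted curve of increased nuclear translocation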; further: potency means the concentration at half of the fitted maximal effect)
Sequence of Glucocorticoid receptor (Homo sapiens) (P04150 whole entry, looked up): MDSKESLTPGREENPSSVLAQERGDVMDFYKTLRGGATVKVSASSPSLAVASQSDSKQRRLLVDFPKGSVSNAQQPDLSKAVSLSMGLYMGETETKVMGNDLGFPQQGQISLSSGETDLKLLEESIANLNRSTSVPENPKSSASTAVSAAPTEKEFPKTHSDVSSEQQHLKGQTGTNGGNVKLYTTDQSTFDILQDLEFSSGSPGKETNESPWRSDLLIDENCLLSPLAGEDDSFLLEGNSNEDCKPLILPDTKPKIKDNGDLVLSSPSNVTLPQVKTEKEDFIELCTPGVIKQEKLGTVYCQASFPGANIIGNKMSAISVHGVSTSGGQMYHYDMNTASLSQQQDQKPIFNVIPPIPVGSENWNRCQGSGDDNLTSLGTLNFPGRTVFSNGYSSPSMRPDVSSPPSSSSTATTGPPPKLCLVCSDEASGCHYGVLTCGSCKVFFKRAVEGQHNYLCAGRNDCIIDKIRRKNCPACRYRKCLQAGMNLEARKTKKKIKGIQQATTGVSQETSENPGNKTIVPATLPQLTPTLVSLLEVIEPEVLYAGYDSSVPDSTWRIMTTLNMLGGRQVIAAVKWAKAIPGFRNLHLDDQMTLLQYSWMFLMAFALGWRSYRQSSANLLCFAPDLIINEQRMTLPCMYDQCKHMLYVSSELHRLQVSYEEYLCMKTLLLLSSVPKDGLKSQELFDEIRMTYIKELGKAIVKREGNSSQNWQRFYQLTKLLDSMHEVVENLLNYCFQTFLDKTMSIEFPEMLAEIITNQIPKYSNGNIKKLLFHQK

O=C1NCC(COCC2CC=CCC2)O1 (stereo not given)
inactive: activity change, negative = inhibition [1] 9.6% | activity change, negative = inhibition [2] 15% | activity, negative = inhibition [3] 2.08% | Potency [4] > 20.6 µM

Cc1nc(NCCCO)c(C#N)c2c1COC(C)(C)C2
inactive: activity change, negative = inhibition [1] -14.2% | activity change, negative = inhibition [2] 1.02% | activity, negative = inhibition [3] 1.39% | Potency [4] > 20.6 µM

Cc1c(NS(=O)(=O)c2cccc3nsnc23)c(=O)n(-c2ccccc2)n1C
inactive: activity change, negative = inhibition [1] 16.3% | activity change, negative = inhibition [2] -7.17% | activity, negative = inhibition [3] 0.737% | Potency [4] > 20.6 µM

CCNC(=O)N(C)c1nncnc1C(=O)NC
inactive: activity change, negative = inhibition [1] 5.47% | activity change, negative = inhibition [2] 2.38% | activity, negative = inhibition [3] -6.45% | Potency [4] > 20.6 µM

Cc1cc(=O)oc(C)c1C(=O)NC12CC3CC(CC(C3)C1)C2
inactive: activity change, negative = inhibition [1] -5.66% | activity change, negative = inhibition [2] 1.02% | activity, negative = inhibition [3] 1.82% | Potency [4] > 20.6 µM

CC(C)COc1ccc(C(=O)NC(CC(C)C)C(=O)O)cc1 (stereo not given)
inactive: activity change, negative = inhibition [1] -2.73% | activity change, negative = inhibition [2] -7.69% | activity, negative = inhibition [3] 3.82% | Potency [4] > 20.6 µM

COC(=O)CNC(=O)c1c(C)cc(=O)oc1C
inactive: activity change, negative = inhibition [1] 21.5% | activity change, negative = inhibition [2] 13.6% | activity, negative = inhibition [3] 5.86% | Potency [4] > 20.6 µM

CCCC(CCC(=O)Nc1ccc(C(=O)OC)cc1)C(=O)O (stereo not given)
inactive: activity change, negative = inhibition [1] -9.55% | activity change, negative = inhibition [2] -16.6% | activity, negative = inhibition [3] 11.7% | Potency [4] > 20.6 µM

Cc1ccc2cc(CNC(C)C)c(=O)[nH]c2c1
inactive: activity change, negative = inhibition [1] 3.13% | activity change, negative = inhibition [2] -10.3% | activity, negative = inhibition [3] -4.43% | Potency [4] > 20.6 µM

Cc1cc(/C(O)=C2\C(=O)C(=O)N(CCN(C)C)C2c2ccncc2)ccc1OCc1ccccc1 (stereo not given)
inactive: activity change, negative = inhibition [1] -14.5% | activity change, negative = inhibition [2] 17.3% | activity, negative = inhibition [3] 4.75% | Potency [4] > 20.6 µM

Cc1nc2c(o1)CCc1ccccc1C2O (stereo not given)
inactive: activity change, negative = inhibition [1] 8.51% | activity change, negative = inhibition [2] 3.41% | activity, negative = inhibition [3] 5.73% | Potency [4] > 20.6 µM

COc1ccc(OCC(=O)OCCN(C)C)cc1
inactive: activity change, negative = inhibition [1] 7.78% | activity change, negative = inhibition [2] 11.6% | activity, negative = inhibition [3] -3.32% | Potency [4] > 20.6 µM

COc1ccc(C2N3CC4(C)CN2CC(C)(C3)C4O)cc1OC (stereo not given)
inactive: activity change, negative = inhibition [1] 9.87% | activity change, negative = inhibition [2] -5.44% | activity, negative = inhibition [3] 15.4% | Potency [4] > 20.6 µM

CC(=O)Oc1ccccc1C1OC(=O)c2ccccc2N1C(C)=O (stereo not given)
inactive: activity change, negative = inhibition [1] 14.3% | activity change, negative = inhibition [2] 12.4% | activity, negative = inhibition [3] 5.01% | Potency [4] > 20.6 µM

Cc1cc(C)n(C(=O)CSc2nc3ccccc3o2)n1
inactive: activity change, negative = inhibition [1] 13.4% | activity change, negative = inhibition [2] -4.76% | activity, negative = inhibition [3] 2.26% | Potency [4] > 20.6 µM

Cc1ccc(N2C(=O)CC(Cn3nc(C)cc3C)C2=O)cc1 (stereo not given)
inactive: activity change, negative = inhibition [1] -1.66% | activity change, negative = inhibition [2] 6.84% | activity, negative = inhibition [3] 13.4% | Potency [4] > 20.6 µM

Cc1nnc(N2CCCCC2)c2ccccc12
inactive: activity change, negative = inhibition [1] -1.88% | activity change, negative = inhibition [2] 13.3% | activity, negative = inhibition [3] -8.53% | Potency [4] > 20.6 µM

COCCNc1oc(-c2ccc(C)cc2)nc1C#N
inactive: activity change, negative = inhibition [1] -6.25% | activity change, negative = inhibition [2] 1.1% | activity, negative = inhibition [3] 0.279% | Potency [4] > 20.6 µM

CCCCn1c(=O)n(C)c(=O)c2c3c(sc21)COC(C)(C)C3
inactive: activity change, negative = inhibition [1] -4.87% | activity change, negative = inhibition [2] 5.64% | activity, negative = inhibition [3] -7.31% | Potency [4] > 20.6 µM

CCOc1cccc(-c2nnc3sc(-c4ccco4)nn23)c1
inactive: activity change, negative = inhibition [1] -1.16% | activity change, negative = inhibition [2] 18.2% | activity, negative = inhibition [3] -18.8% | Potency [4] > 20.6 µM

COc1ccc(C(=O)N2CCC(N3CCN(c4ccccc4)CC3)CC2)cc1OC
inactive: activity change, negative = inhibition [1] 11.1% | activity change, negative = inhibition [2] 20.4% | activity, negative = inhibition [3] -1.54% | Potency [4] > 20.6 µM

C=CCOc1nc2c(c(=O)n(C)c(=O)n2C)n1Cc1ccc(Cl)cc1
inactive: activity change, negative = inhibition [1] -1.14% | activity change, negative = inhibition [2] -8.76% | activity, negative = inhibition [3] -5.11% | Potency [4] > 20.6 µM

NS(=O)(=O)c1ccc(-c2ccc(C=NC3CCS(=O)(=O)C3)o2)cc1 (stereo not given)
inactive: activity change, negative = inhibition [1] 19.2% | activity change, negative = inhibition [2] -3.68% | activity, negative = inhibition [3] -5.15% | Potency [4] > 20.6 µM

CCOC(=O)NC1(C(F)(F)F)C(=O)NC(C)=C1C#N (stereo not given)
inactive: activity change, negative = inhibition [1] 26.2% | activity change, negative = inhibition [2] -4.71% | activity, negative = inhibition [3] 1.98% | Potency [4] > 20.6 µM

Cn1c(=O)c2c(nc(NCC(O)CO)n2CCc2ccccc2)n(C)c1=O (stereo not given)
inactive: activity change, negative = inhibition [1] 8.87% | activity change, negative = inhibition [2] -3.8% | activity, negative = inhibition [3] 1.91% | Potency [4] > 20.6 µM

From PubChem BioAssay (NCATS)
